Laboratory results from PubChem BioAssay AID504441 (Broad Institute, 2011).
About 1,300 (0.42%) of roughly 310,000 compounds were called active. This excerpt belongs to a sample that is enriched for actives. Unmarked numbers belong to inactive results. Cut-off read from the data, not from the text of the source: active = inhibition above about 50%; inactive = the rest.

What follows are molecules tested against Dual specificity tyrosine-phosphorylation-regulated kinase 1A (Rattus norvegicus) (UniProt Q63470) (assay: inhibition of Dyrk1A kinase activity – biochemical, single point, plate reader, primary screen (AID 504441;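 note: plate controls were vehicle with enzyme for no effect and no enzyme for full effect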)). Settings: ADP-Glo luminescence, NFATc1 peptide, at 12.5 µM, stronger effect = higher value.

Row | Structure (SMILES) | inhibition
1 | CC(C)c1ccc(/C=C/C(=O)NNC(=O)c2cccnc2)cc1 | 11.1%
2 | CNN/C(N=Cc1ccc([N+](=O)[O-])s1)=N\S(=O)(=O)c1cc(C)c(Cl)cc1SCc1ccccc1 | 1.25%
3 | O=S1(=O)CSCS(=O)(=O)C1 | -4.37%
4 | COc1ccc2[nH]c(C)c(CCN(Cc3cccs3)C(=S)Nc3ccccc3OC)c2c1 | 57.4% (active)
5 | O=C1/C(=C\c2ccc([N+](=O)[O-])cc2)CS(=O)(=O)C/C1=C/c1ccc([N+](=O)[O-])cc1 | 2.21%
6 | CCN1C(=NCCc2cccnc2)N[C@@H](c2ccccc2)C(C(=O)OC)=C1C | 53.7% (active)
7 | COc1ccc(CNCCCn2cnc3c(OCc4ccccc4)ncnc32)cc1 | 6.66%
8 | CN(CCc1ccccc1)C(=O)c1cccc(NC(=O)Cc2cccc(NC(=O)C3CCCN(C(=O)CCc4ccccc4)C3)c2)c1 (stereo not given) | 0.419%
9 | O=C(OCCOc1ccccc1Cl)c1cc(S(=O)(=O)N2CCCCC2)ccc1N1CCOCC1 | -7.28%
10 | CC(=O)Oc1ccc2c(c1)C(=O)c1ccccc1C2=O | 53.6% (active)
11 | CCc1n[nH]c(=S)n1/N=C/c1c[nH]c2ccc(Br)cc12 | 50.2% (active)
12 | CC(=O)C1C(c2ccc(Cl)cc2)NC(=O)NC1(O)C(F)(F)F (stereo not given) | 57.4% (active)
13 | O=C1c2ccccc2C(=O)C1C(=O)C1CC1 | -4.93%
14 | CC(=O)Nc1cccc(-c2csc(Nc3cccc(C)n3)n2)c1 | 9.85%
15 | COc1ccccc1C(=O)Nn1c(-c2cccs2)nc2ccccc2c1=O | 32.3%
16 | CCN1CCC(O)(/C=C/c2ccc(C)cc2)C(C(=O)/C=C/c2ccc(C)cc2)C1 (stereo not given) | -5.12%
17 | CN(O)C(=S)c1ccccc1 | -0.499%
18 | COc1ccc(S(=O)(=O)N(C)C[C@@H]2Oc3ccc(NC(=O)Nc4c(C)noc4C)cc3C(=O)N([C@H](C)CO)C[C@@H]2C)cc1 | 1.82%
19 | CC1CCCN(C(=O)Cn2c(=O)oc3cc(S(=O)(=O)N4CCCCC4C)ccc32)C1 (stereo not given) | 0.0944%
20 | CCn1c(=O)c2cc(C(=O)Nc3cccc(C(C)=O)c3)sc2c2ccccc21 | -0.698%

Row | Structure (SMILES) | inhibition
21 | O=C(Nc1cccc(Br)c1)C1CC(=O)N(C2CCCC2)C1 (stereo not given) | -2.1%
22 | CC(C)Sc1nc(N)nc2c1ncn2C1OC(CO)C(O)C1O (stereo not given) | -4.63%
23 | O=C(Cc1ccc(Cl)c(Cl)c1)Nc1ccc(SC(F)F)cc1 | -0.116%
24 | Cc1nc(N)nc(SCc2ccc([N+](=O)[O-])cc2)c1N | -3.28%
25 | O=C1C(Cl)=C(Oc2ccccc2)C(=O)c2ccccc21 | 35.4%
26 | COc1ccc2nc(N3C(=O)C(O)=C(C(=O)c4ccco4)C3c3ccco3)sc2c1 (stereo not given) | 7.88%
27 | CCOCCCNC(=O)C(NC(=O)c1ccc(=O)[nH]c1)c1ccc(Cl)cc1 (stereo not given) | 62.1% (active)
28 | O=c1nc(NO)ccn1C1CCCO1 (stereo not given) | -3%
29 | CCOC(=O)C1CCCN(C(=O)C2CCN(S(=O)(=O)c3ccc(Cl)c(C(F)(F)F)c3)CC2)C1 (stereo not given) | -9.38%
30 | COc1cc(O)c2c(=O)c3c(O)c(O)ccc3oc2c1OC | 50.1% (active)
31 | N#CC1=C(N)Oc2cc(N)ccc2C1c1ccccc1 (stereo not given) | 0.0153%
32 | CSc1ccc(S(=O)(=O)N2CCC(C(=O)NCCc3ccccc3)CC2)cc1 | -0.684%
33 | COc1ccc(OC)c(Cc2cnc3nc(N)nc(N)c3c2C)c1 | -1.98%
34 | CC(C)c1cc(N=O)cc(C(C)C)c1O | 7.15%
35 | CCOc1cc(/C=C2\SC(N3CCCCC3)=NC2=O)ccc1O | 62.2% (active)
36 | Cc1c(NS(=O)(=O)c2cccc(C(=O)Nc3ccc(SC(F)F)cc3)c2)c(=O)n(-c2ccccc2)n1C | -4%
37 | Cc1ccc(S(=O)(=O)N2C[C@@H]3CCCC[C@@H]3[C@@H](C)[C@H]2c2cn(Cc3ccccc3)c3ccc(F)cc23)cc1 | -0.552%
38 | O=C1NCC(c2ccccc2)(c2ccccc2)C(=O)N1 | -4.54%
39 | Oc1ccc2nc(Cc3ccccc3)[nH]c2c1 | 10.9%
40 | Cc1cccc(NC(=S)N2CCC(C(=O)c3ccc(F)cc3)CC2)c1 | 10.4%

Row | Structure (SMILES) | inhibition
41 | O=C1NCC(Nc2ccccc2)C(=O)N1 (stereo not given) | -0.332%
42 | NS(=O)(=O)c1ccc(-c2ccc(/C=C3\SC(=O)NC3=O)o2)cc1 | 87.9% (active)
43 | COc1cccc(NC(=S)N(CCc2c(C)[nH]c3ccccc23)Cc2ccco2)c1 | 7.39%
44 | C#CCOCCOCCOCCNc1nc(N2CCN(C(=O)Cn3cc(CCO)nn3)CC2)nc(N2CCN(C(=O)Cn3cc(CCCN=C(N)N)nn3)CC2)n1 | 4.84%
45 | CC(=O)Nc1cccc(-c2nc3ccccc3s2)c1C | -0.865%
46 | COc1ccc2c(Cl)c(C(=O)NCc3ccco3)sc2c1 | 54.5% (active)
47 | CC(=O)C1C(c2cccc(Oc3ccccc3)c2)NC(=O)NC1(O)C(F)(F)F (stereo not given) | -5.37%
48 | O=C(NCC1(N2CCCCC2)CCCCC1)c1cccc(S(=O)(=O)Nc2ccccc2Cl)c1 | -5.86%
49 | CCOc1ccc(CCNC(=O)CCc2nnc3ccc(N4CCCC4)nn23)cc1OCC | 17.6%
50 | NNC(=O)c1nnn(-c2nonc2N)c1CN1CCCC1 | 15.1%
51 | NC(=O)C1(N2CCCC2)CCN(Cc2ccccc2)CC1 | -3.22%
52 | COc1ccc2oc(C(=O)NCc3ccco3)c(C)c2c1 | 19.2%
53 | CC(=O)Oc1cccc(C(=O)Nc2ccccc2NC(=O)c2cccc(OC(C)=O)c2)c1 | -0.37%
54 | CCc1ccc(C(=O)C(C)OC(=O)CN2C(=O)NC3(CCCC3)C2=O)cc1 (stereo not given) | 0.139%
55 | CN1CCN(/N=C/c2ccc(-c3ccc([N+](=O)[O-])cc3)o2)CC1 | 4.45%
56 | Oc1ccc(-c2[nH]ncc2-c2nc3ccccc3s2)c(O)c1 | 66.5% (active)
57 | Oc1cccc(CCc2ccccn2)c1 | 7.91%
58 | CC(C)(C)OC(=O)N(Cc1ccccc1)Cc1ccc(OCc2cccc(NC(=O)c3ccccc3)c2)cc1 | -3.26%
59 | O=C(NC1=CC(=O)c2ccccc2C1=O)c1ccccc1 | -0.529%
60 | O=C(Nc1ccccc1)Oc1cccc2cccnc12 | 7.72%
